# This is part of a sample that, as a whole, favours compounds with a hit. Of some 83,000 tested, about 20% had one in any assay.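 Activity criterion: percent growth below 10, measured after cells in 96-well plates were exposed to a single compound concentration for 48 hours.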 Values without a mark were called inactive. Activity calls are given as the source filed them.
# Key:
# Assay in all cases: NCI-60 one-dose screen, 48 h (100 = growth as untreated, 0 = no growth, -100 = all killed)
# Conditions in all cases: 10 µM unless noted
# [1] = tested on: NCI-H23 lung
# [2] = tested on: NCI-H226 lung
# [3] = tested on: NCI-H322M lung
# [4] = tested on: HOP-62 NSCLC
# [5] = tested on: NCI-H460 lung
# [6] = tested on: HOP-92 NSCLC
# [7] = tested on: NCI-H522 lung
# [8] = tested on: A549/ATCC NSCLC
# [9] = tested on: 786-0 renal
# [10] = tested on: COLO 205 colon
# [11] = tested on: DU-145 prostate
# [12] = tested on: K-562 leukemia
# [13] = tested on: MALME-3M melanoma
# [14] = tested on: MDA-MB-231 breast
# [15] = tested on: RXF 393 renal
# [16] = tested on: SF-268 CNS
# [17] = tested on: SF-295 CNS
# [18] = tested on: SF-539 CNS
# [19] = tested on: UACC-257 melanoma
# [20] = tested on: M14 melanoma
Compound,growth [1],growth [2] [%],growth [3] [%],growth [4],growth [5],growth [6],growth [7],growth [8] [%],growth [9] [%],growth [10],growth [11],growth [12],growth [13] [%],growth [14],growth [15],growth [16],growth [17],growth [18],growth [19] [%],growth [20]
N#Cc1c(-c2ccccc2)nc(SCC(=O)N2CCN(c3ccccc3)CC2)[nH]c1=O,96.4%,108,95.8,87.7%,110%,85%,85.2%,96.6,97.9,103%,120%,112%,94.9,115%,104%,111%,102%,99.2%,89.2,96.7%
CC(=O)Nc1scc[n+]1Cc1ccccc1,88%,106,131,105%,112%,99.2%,103%,104,102,111%,118%,99.1%,130,115%,98.3%,110%,105%,104%,107,98.5%
COc1ccc(C2NN=C3c4ccccc4CCC32)cc1 (stereo not drawn),67.7%,73.5,104,67.3%,56.3%,67.5%,47.2%,68.1,91.3,78.4%,98.8%,10.2%,25.4,58.5%,47%,69.3%,40.2%,58%,60.1,
O=c1[nH]c(Nc2ccc(S(=O)(=O)O)cc2)nc2nc(Nc3ccc(NC(=S)Nc4ccccc4)cc3)nc(-c3ccc(O)cc3O)c12,102%,88.6,125,109%,105%,102%,91.9%,110,104,119%,133%,101%,98.8,90.5%,115%,104%,121%,189%,139,
Cc1ccc(S(=O)(=O)/C(=C\c2ccc(Cl)cc2)C(=O)c2ccccc2)cc1,102%,97.9,101,104%,106%,94.6%,96.3%,106,103,102%,113%,96.1%,107,103%,104%,103%,93.1%,122%,114,102%
O=C(NS(=O)(=O)c1ccc2ccccc2c1)n1cc(-c2ccncc2)c(-c2ccc(Cl)c(O)c2)n1,61.5%,84.9,116,92.1%,89.7%,48.1%,61.5%,78,99.1,105%,113%,85.6%,17.1,49.6%,52.9%,96.2%,91.1%,80.9%,31.9,28.4%
Clc1ccccc1-c1nc2ccccc2[nH]1,90%,120,152,92%,104%,92.4%,87.9%,105,46.3,112%,110%,89.6%,101,102%,99.9%,102%,96%,94.6%,113,85.8%
COC(=O)c1nc(-c2ccccc2)oc1S(=O)(=O)N1CCN(c2cccc(Cl)c2)CC1,97.4%,93.9,86.7,83%,82.2%,48.2%,53.9%,88.7,57,82.5%,92.7%,38.8%,100,73.5%,84%,80.7%,90.8%,105%,80.2,86.9%
COc1ccc2c(c1)[nH]c(=O)c1c3cccc(F)c3cn21,46.8%,45.3,52.4,53.1%,7.94% (active),69.4%,-4.04% (active),12.1,44.3,-20.8% (active),9.01% (active),36.4%,50.9,27.7%,-26.9% (active),18%,-32.1% (active),22.8%,44.8,40.4%
CCCCCCCCCCCCNC(=O)[C@H]1CSC(c2cc3ccccc3s2)N1 (stereo partly drawn),-7.5% (active),22.8,16.6,-96.3% (active),-54.8% (active),62.5%,16%,63.8,11.7,95.6%,-57.1% (active),-55.8% (active),15.4,-86.9% (active),-78.5% (active),-74% (active),18.9%,-68.1% (active),17.6,-89% (active)
CSc1nc2c(c(=O)[nH]1)C(c1ccc(C)cc1)C=C(C(=O)O)N2 (stereo not drawn),98.9%,104,101,107%,106%,122%,108%,106,104,126%,123%,110%,98.8,136%,112%,115%,89.5%,106%,110,99.8%
COC(=O)c1cccc2c1N(C)c1c(cccc1C(=O)OC)CC2,104%,112,111,107%,117%,96.4%,96.1%,112,108,102%,107%,121%,115,111%,124%,98.8%,104%,106%,121,104%
O=c1cc/c(=N\Nc2ccccc2)c(=O)/c1=N/Nc1ccccc1,93.9%,108,93.7,84.8%,95.7%,-1.02% (active),110%,123,112,137%,106%,105%,119,100%,121%,90.5%,122%,94.6%,137,82.2%
COc1ccc(C(=O)N2NC(=O)/C(=C/c3cn(-c4ccccc4)nc3-c3ccccc3)N=C2c2ccccc2)cc1,97.3%,102,97.3,115%,106%,100%,95.9%,91.6,93,120%,108%,105%,105,93.8%,104%,98.2%,86.9%,115%,95,110%
CCN(CC)c1ccc(CNc2ccnc3ccccc23)cc1,28.8%,58.6,70.6,66%,55.2%,-6.79% (active),56.2%,58.9,72.5,25.6%,70%,9.95% (active),49.5,70.2%,71.7%,82.3%,51.4%,69.7%,36.2,56.2%
Cc1ccc(C(=O)NCCCNc2nccc(-n3ccc4cccnc43)n2)cc1,102%,93.4,91.6,104%,109%,96.4%,88%,93.4,93.7,103%,96.5%,92.1%,111,104%,102%,94.7%,96%,99.2%,107,102%
